The values below come from PubChem BioAssay (NCI).

The panel holds about 83,000 compounds, 20% with a hit somewhere; the sample as a whole holds those more often.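 Step 1: grow cells in 96-well plates. Step 2: add test compound at a single concentration. Step 3: incubate 48 h. Step 4: record percent growth.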 Unmarked numbers belong to inactive results. Activity calls are given as the source filed them. Rule for the calls: active = growth percent below 10; inactive = the rest.

The test system of the assay is MDA-MB-435 melanoma. Kind of assay: NCI-60 one-dose screen, 48 h (100 = growth as untreated, 0 = no growth, -100 = all killed). To be noted: 10 µM unless noted.
Consider `COc1cc(CNC(=O)C[C@H](C)CCC=C(C)C)ccc1OCc1cn(-c2ccc(Br)cc2)nn1`, for which the growth was 98.3%. For `Cc1cccc(C)c1Nc1nnc(-c2c[nH]c3ccccc23)o1`, the growth was 103%. With `COc1cc(CNC(=O)C[C@H](C)CCC=C(C)C)ccc1OCc1cn(-c2ccc(Cl)c(Cl)c2)nn1`, the growth is 91.3%.

For `Cc1ccc(C(C)C)cc1Oc1cccc(-c2c(-c3ccc(C(F)(F)F)cc3)ncn2C2CCNCC2)n1`, the growth was -93.4% (active). For `COc1cc(CNC(=O)C[C@H](C)CCC=C(C)C)ccc1OCc1cn(-c2cccc(C(F)(F)F)c2)nn1` the value was 74.9%; for `Cc1ccc(Nc2nnc(-c3c[nH]c4ccccc34)o2)c(C)c1`, -41.8% (active); for `CC1=C(C)C(=O)C(N2CCSCC2)=CC1=O`, 112%.

On to `COc1ccc(C(=O)c2cc(C(C)=O)c3c(C)cc(C)cn23)cc1`, for which the growth is 49.1%. For `O=C(c1ccc(O)cc1)C1[C@H](c2ccccc2Br)[C@@H](c2ccccc2)NC12C(=O)Nc1ccccc12` (stereo not given in full), the growth was 12.3%. As to `C=CCSc1nnc(-c2ccc(-c3nc4ccccc4[nH]3)cc2)o1`, the growth is 79%. The value for `COc1cc(/C=C/C(=O)c2cnn(-c3cc(=O)[nH]c4ccc(C)cc34)c2C)cc(OC)c1OC` was 1.91% (active); that for `COc1cc(-c2ccc3ncnc(N4CCc5ccc(Cl)cc54)c3c2)cnc1Cl` was 32.8%; that for `COc1ccc(NC(=O)Cn2c(/C=C/c3cccc(OC)c3)nc3ccccc3c2=O)cc1` was 59.1%. For `CC[C@]12C=CCN3CC[C@]4(C(=C(C(=O)OC)C1)Nc1cc(OC)c([C@@H]5[C@H]6O[C@H]6[C@@]6(CC)CC(C(=O)OC)=C7Nc8cc(O)ccc8[C@@]78CCN5[C@@H]68)cc14)[C@@H]32`, the growth is -53.9% (active).

On to `COc1ccc2nc(NC(=O)c3ccc(N(C)C)cc3)sc2c1`, for which the growth is 79.8%. For `Cc1nc(N)ncc1-c1ccc2ncnc(N3CCc4cc(F)c(Cl)cc43)c2c1` the value was 94.6%. For `N#Cc1ccc(C(=O)CSc2nc3c(c(Nc4ccc(S(N)(=O)=O)cc4)n2)CCC3)cc1` the value was 86.6%. For `CN(C(=O)CN1C(=O)/C(=C/c2ccco2)SC1=S)C1CCS(=O)(=O)C1` (stereo not given) the value was 97%; for `O=C(Nc1ccc(-c2ccc3c(c2)NC(=O)/C3=C\c2ccc[nH]2)cc1)Nc1cccc(Cl)c1`, 10.1%; for `COC(=O)c1c(C(=O)OC)c2c3ccccc3c3ccccc3n2c1C(=O)C(F)(F)F`, 102%. For the molecule `O=C(N/N=C/c1c[nH]c2ccccc12)Nc1ccc(F)c(Cl)c1`, the growth is 0.865% (active). For `O=C(CSc1nnc(-c2ccc(-c3nc4ccc(Cl)cc4[nH]3)cc2)o1)Nc1ccc(Br)cc1` the value was 28.6%; for `Cn1cc(-c2cc(N)n3nc(-c4c[nH]c5ccc(Cl)cc45)cc3n2)c2cccnc21`, -84.2% (active). On to `COc1ccc2c(c1)C(Sc1ccc(Cl)cc1)c1c(nc(N)c(C#N)c1N)O2` (stereo not given), for which the growth is 75.8%.

Turning to `Cc1ccccc1NC(=O)c1cccc(NC(=O)CCl)c1`, the growth is 72.7%. Turning to `Oc1cncc(-c2ccc3ncnc(N4CCc5cc(F)c(Cl)cc54)c3c2)c1`, the growth was 69.6%. The value for `Nc1nnc(-c2cncc(Br)c2)c(-c2c[nH]c3ccc(Br)cc23)n1` was -14.4% (active). On to `C/C(=N/O)c1ccc(NC(=O)CSc2nnc(-c3ccc(-c4nc5ccc(Cl)cc5[nH]4)cc3)o2)cc1`, for which the growth was -32.9% (active). For the molecule `CCCCCCCCc1cccc(CC(=O)Nc2ccc(C)cc2C(=O)O)c1`, the growth is 54.9% [25 µM]. The value for `Cc1ccc(C(=O)Nc2cc(-n3cnc(F)c3)cc(C(F)(F)F)c2)cc1C#Cc1cnc2cccnn12` was 46.4%. Consider `CC[C@]12C=CCN3CC[C@@]4(c5ccc(OC)cc5N(C)[C@H]4[C@@](O)(C(=O)OC)[C@@H]1OC(=O)CCCC[P+](c1ccc(F)cc1)(c1ccc(F)cc1)c1ccc(F)cc1)[C@@H]32`, for which the growth is -16% (active).

Take `COc1ccc2c(c1)N=c1c-2cc2c(O)[nH]c(=S)n2c1=O`: the growth was 2.49% (active). For `O=C(CSc1nnc(-c2ccc(-c3nc4ccccc4[nH]3)cc2)o1)Nc1ccc(Cl)cc1` the value was 18.4%; for `N/C(=N\c1nc2ccc([N+](=O)[O-])cc2s1)NC(=O)Nc1ccccc1Cl`, 5.83% (active).

As for `Fc1ccc(N2CC(Cn3c(C(F)(F)F)cc4c(Cl)ncnc43)C2)c(F)c1`, the growth is 15.9%.
